Glioma ERSR ind: qHTS for Inducers of the Endoplasmic Reticulum Stress Response (ERSR) in Human Glioma: qHTS. U87-MG GRP78 promoter luciferase reporter, 16 h. Potency, µM, inactives show at the highest dose activation, most hits filed as activators. 420,000 tested, 0.02% active; active = well fitted activation curve with a large enough effect; note: potency is the fitted concentration of half-maximal effect; series mostly up to about 76 µM; % of control where 0% means no effect; nearly all actives have a fitted effect of over 35% in size
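ERSR induction read as luciferase luminescence (Bright-Glo, 10 min at room temperature) in stably transfected human U87-MG glioma cells exposed to compounds for 16 h, using GRP78 as sensor.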
D1 ag: Allosteric Agonists of the Human D1 Dopamine Receptor: qHTS | D(1A) dopamine receptor (Homo sapiens), P21728 | HEK293 T-REx D1 cells, calcium flux, agonist mode | 360,000 tested, 1% active | AID 504660, 2011 | activation, % at 2 µM; note: 0% is about no effect
Target sequence (P21728 whole entry, looked up): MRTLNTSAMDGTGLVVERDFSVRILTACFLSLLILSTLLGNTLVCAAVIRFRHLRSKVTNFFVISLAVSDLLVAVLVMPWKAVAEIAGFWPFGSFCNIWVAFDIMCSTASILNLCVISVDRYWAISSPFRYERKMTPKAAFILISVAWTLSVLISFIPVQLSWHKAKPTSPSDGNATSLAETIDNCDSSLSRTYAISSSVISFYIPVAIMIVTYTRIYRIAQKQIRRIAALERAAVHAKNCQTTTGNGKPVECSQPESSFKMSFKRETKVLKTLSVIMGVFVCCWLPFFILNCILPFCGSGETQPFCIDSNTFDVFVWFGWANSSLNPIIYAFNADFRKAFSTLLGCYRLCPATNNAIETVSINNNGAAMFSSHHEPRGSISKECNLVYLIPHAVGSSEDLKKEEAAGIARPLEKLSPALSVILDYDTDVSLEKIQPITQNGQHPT
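Agonism was scored from calcium flux recorded over 180 s (1 read/s) after pintool compound addition, following a 10-cycle baseline. Cells were inducible force-coupled HEK293 TREx D1, plated overnight at 30 C and loaded with no-wash calcium dye.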
D1 antagonist: Antagonist of Human D 1 Dopamine Receptor: qHTS; HEK293 TREx D1 cells, calcium flux, dopamine EC80; hits give low values; activity change, negative = inhibition, % at 10 µM; D(1A) dopamine receptor (Homo sapiens), P21728; AID 504652, 2011; 360,000 tested, 3.2% active; in the data active = activity change below about -30%; note: % is set by controls: 0 for no effect and ±100 for the full control effect
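Cells carrying a force-coupled, tetracycline-inducible human D1 receptor report calcium flux. Each well gets a 10 s baseline, compound with 180 s monitoring, then an EC80 dopamine stimulus with a second 180 s kinetic read.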
TRHR ag: qHTS for Small Molecule Agonists and Allosteric Enhancers of Human TRH Receptor: Primary Screen for Agonists; TRHR cells, calcium flux fluo-8, FDSS agonist mode; activation, % at 2 µM; 360,000 tested, 0.18% active; AID 493084, 2011; note: 0% is about no effect
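Fluo-8-loaded TRHR cells; 10 s baseline, compound added, kinetic Ca2+ fluorescence read 1/s, agonist mode.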
TRHR PAM: qHTS for Small Molecule Agonists and Allosteric Enhancers of Human TRH Receptor: Primary Screen for Enhancers. 360,000 tested, 0.66% active. enhancement, % at 2 µM. AID 493056, 2011. TRHR cells, fluo-8 calcium fluorescence, EC20 TRH enhancement; in the data active = enhancement above about 30%; note: 0% is about no effect
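Enhancer read-out: after compound pinning and an initial kinetic agonist-mode read, an EC20 of TRH (10 nM final) was injected and fluo-8 calcium signal (Ex 480/Em 530) followed at 1 s/cycle for 100 cycles in TRHR-expressing cells.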
D1 PAM: Potentiators of Human D1 Dopamine Receptor: qHTS | D(1A) dopamine receptor (Homo sapiens), P21728 | HEK293 TREx D1 cells, calcium flux, dopamine EC20 potentiation | potentiation, % at 10 µM | 360,000 tested, 0.036% active | AID 504651, 2011; in the data active = potentiation above about 30%; note: 0% is about no effect
* hit, by the source's call; ? = inconclusive; / = not tested or not shown. Compounds with a hit are over-represented: about 4% of the library has one in this group of screens. Cut-off read from the data, not from the text of the source, unless noted: active = activation above about 30%; inactive = the rest.

SMILES	Glioma ERSR ind	D1 ag	D1 antagonist	TRHR ag	TRHR PAM	D1 PAM
O=C(O)CNC(=O)/C(=C/c1ccco1)NC(=O)/C=C/c1ccccc1	-3%	270*	-36*	0	18	-8
O=C(COc1cccc2ccccc12)N1c2ccccc2CCc2ccccc21	-4%	5	-2	1	2	18
CCOC(=O)N1CCN(S(=O)(=O)N2CCCC(C(=O)NCCc3ccc(Cl)cc3)C2)CC1 (stereo not given)	-3%	5	-41*	0	-2	-3
O=C1CNC(=O)/C(=C/c2ccco2)N1	1%	3	-6	0	-4	-2
Cc1nn(C(C)C(=O)NCCN2CCCCCC2)c(=O)c2nn(-c3ccccc3)c(C)c12 (stereo not given)	-2%	0	16	0	30*	6
CCCCN1C(=O)/C(=C/C=C2\N(C)c3ccccc3C2(C)C)SC1=S	/	67*	-14	29	-6	0
O=C(CSc1ccc(C(F)(F)F)cc1[N+](=O)[O-])Nc1ccccc1	-1%	37*	-13	-1	0	-8
COc1ccccc1NC(C)C(=O)c1c[nH]c2ccccc12 (stereo not given)	0%	/	/	/	/	/
Cc1cccc(N2CCN(C(=O)CCC(=O)N3CC(C)Oc4ccc(C)cc43)CC2C)c1 (stereo not given)	-6%	3	4	-1	0	10
CCOCc1c(C(=O)Nc2cc(OCC)c(N3CCOCC3)cc2OCC)oc2ccccc12	-3%	2	1	0	-10	-4
Cn1nc(C(=O)NCCCN2CCCCC2)c2c1-c1ccccc1SC2	-6%	5	-30*	2	-11	-5
COc1cccc(CNC(=O)CCCn2ccc3cc(S(=O)(=O)N4CCCC4)ccc32)c1	-1%	7	1	1	1	-4
CCOC(=O)C1CSC(CC(=O)Nc2ccc(Cl)c(Cl)c2)C(=O)N1 (stereo not given)	-12%	20	-32*	0	13	-9
Cc1nc2ccccc2c2nc(N)nn12	-6%	0	-56*	-2	-8	-10
C/C(=N/O)c1ccc2c(c1)OCCOCCOc1cc(/C(C)=N/O)ccc1OCCOCCO2	-5%	-1	10	-1	-1	-4
CC(c1ccon1)N(C)C(=O)c1cnn(-c2ncc3c(n2)-c2ccccc2CC3)c1C1CC1 (stereo not given)	11%	/	/	/	/	/
CCc1ccc(C(O)c2ncc(-c3ccccc3C(F)(F)F)[nH]2)cc1 (stereo not given)	-1%	/	/	/	/	/
CC(=O)N1CCN(S(=O)(=O)c2cccc(C(=O)OCc3cccc(F)c3)c2)CC1	-6%	11	-7	0	2	-1
Cc1cc(C)c(NC(=O)Cn2c(=O)n(Cc3ccco3)c(=O)c3ccc(C(=O)NC4CCCC4)cc32)c(C)c1	-3%	1	0	-1	55*	-2
Cn1c2cc(C=O)sc2c2cnn(Cc3ccccc3F)c(=O)c21	/	0	10	-1	4	1
Cc1ccc(NC(=O)N2CCc3cc(S(=O)(=O)N4CCC(C)CC4)ccc32)cc1F	/	0	-9	0	3	-4
COc1ccc(CN2CCOc3ccc(CN4CCC(O)CC4)cc3C2)c(OC)c1OC	0%	/	/	/	/	/
CSc1ccc(S(=O)(=O)NCC(=O)OC(C)C(=O)NCc2ccccc2)cc1[N+](=O)[O-] (stereo not given)	?	1	3	0	-5	0
CC12C=C(/C=C/c3ccc(Br)cc3)C(C)(C1)C(c1ccc(Br)cc1)CC2=O (stereo not given)	-4%	/	/	/	/	/
N#C/C(=C/c1ccc(CNC(=O)C(=O)Nc2cc(Cl)cc(Cl)c2)o1)C(=O)NCc1cccnc1	-5%	0	-63*	-1	19	-5
SMILES	Glioma ERSR ind	D1 ag	D1 antagonist	TRHR ag	TRHR PAM	D1 PAM
CCCOC(=O)CCCCCCCCC(O)CN1CCCCC1 (stereo not given)	-7%	54*	-56*	0	0	-2
CS(=O)(=O)N(CC(=O)NCC1CCCO1)c1cc(Cl)cc(Cl)c1 (stereo not given)	-3%	2	-50*	0	-1	-3
Cc1ccc(C)c(N2CCN(C(=O)c3ccc4c(=O)n(CCc5ccccc5)c(=O)[nH]c4c3)CC2)c1	-2%	-1	-30*	0	-1	4
O=C(O)c1ccc(/C=N/NC(=O)C(O)(c2ccccc2)c2ccccc2)cc1	-2%	9	-32*	0	15	0
CCOc1c(CC2C(=O)Nc3ccc(Br)cc32)cccc1OC (stereo not given)	-1%	69*	-41*	-3	9	-2
CCc1ccccc1OCC(=O)Nc1cccc(S(=O)(=O)N2CCCC2)c1	-3%	13	-30*	0	-6	2
Cc1cccc(N(C(=O)c2csnn2)C(C(=O)NC2CCCC2)c2ccncc2)c1 (stereo not given)	-1%	0	6	-1	20	-3
CC(C)C[C@H](NC(=O)[C@H](Cc1ccccc1)NC(=O)[C@H](Cc1ccccc1)NC(=O)[C@@H](N)CO)C(=O)N[C@@H](CCCN=C(N)N)C(=O)N[C@@H](CC(N)=O)C(=O)O	0%	/	/	/	/	/
O=C(Nc1cccc(Cl)c1)NC1CC2CCC(C1)N2Cc1cccs1 (stereo not given)	-4%	13	-22	2	-5	-12
O=C(Nc1cccc(OCc2cc(=O)n3c4c(sc3n2)CCCC4)c1)c1ccc(F)cc1	0%	-1	-31*	-2	4	-6
COc1ccc(NS(=O)(=O)c2cc(NC(=O)c3cccc(OCc4c(C)noc4C)c3)ccc2OC)cc1	-6%	12	11	0	3	-2
O=C(O)c1ccc(N2C(=O)CSC2=S)cc1	-10%	/	/	/	/	/
Cn1c(O)c(/C=C2\C=NN=C2c2ccccc2)sc1=S	-3%	3	-35*	0	-1	-7
COC(=O)c1ccc(C(=O)Nc2ccc(C(C)C)cc2N)cc1	1%	-2	-40*	0	1	3
COc1ccc2oc(=O)c(C(=O)N3CCN(c4ccc(C)cc4)CC3)cc2c1	0%	-1	6	-1	4	-4
OCCNc1nc(N2CCCCC2)nc2ccccc12	-2%	1	-17	0	-3	-5
